Experimental data: the supplement of paper PMC11732987, “Enantioselective OTUD7B fragment discovery through chemoproteomics screening and high-throughput optimisation” (Communications Chemistry, 2025)
Unmarked numbers belong to inactive results.

These targets were tested with COc1cccc(CN(C)C(=O)CCl)c1 (assay: log2 ratio of Biotin-Ahx-Ub-VS probe labelling (compound/DMSO); higher = less target engagement, active = hit call of the paper (q ≤ 0.05, log2 ratio ≤ -1)). Conditions: compound concentration: 50uM; treatment time: 3 h.
Protocol: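 Round 2 competitive ABPP in HEK293T lysate. Compounds were tested at 50 and 200 µM for 3 h, followed by Biotin-Ahx-Ub-VS enrichment and diaPASEF LC-MS/MS. Values are the average log2 ratio (compound/DMSO) from an unpaired t-test (n=3 treated, n=26 DMSO).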

Sequence of UniProt Q92905 (Q92905 whole entry, looked up): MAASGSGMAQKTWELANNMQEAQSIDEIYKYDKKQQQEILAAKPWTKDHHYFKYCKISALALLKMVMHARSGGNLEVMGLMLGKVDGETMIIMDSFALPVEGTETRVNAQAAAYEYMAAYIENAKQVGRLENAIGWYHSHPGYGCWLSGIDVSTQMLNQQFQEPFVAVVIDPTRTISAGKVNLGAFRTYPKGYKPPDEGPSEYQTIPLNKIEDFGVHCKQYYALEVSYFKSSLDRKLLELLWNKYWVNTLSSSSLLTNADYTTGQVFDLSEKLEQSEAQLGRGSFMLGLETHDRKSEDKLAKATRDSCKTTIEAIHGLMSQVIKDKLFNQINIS
Sequence of UniProt Q96JH7 (Q96JH7 whole entry): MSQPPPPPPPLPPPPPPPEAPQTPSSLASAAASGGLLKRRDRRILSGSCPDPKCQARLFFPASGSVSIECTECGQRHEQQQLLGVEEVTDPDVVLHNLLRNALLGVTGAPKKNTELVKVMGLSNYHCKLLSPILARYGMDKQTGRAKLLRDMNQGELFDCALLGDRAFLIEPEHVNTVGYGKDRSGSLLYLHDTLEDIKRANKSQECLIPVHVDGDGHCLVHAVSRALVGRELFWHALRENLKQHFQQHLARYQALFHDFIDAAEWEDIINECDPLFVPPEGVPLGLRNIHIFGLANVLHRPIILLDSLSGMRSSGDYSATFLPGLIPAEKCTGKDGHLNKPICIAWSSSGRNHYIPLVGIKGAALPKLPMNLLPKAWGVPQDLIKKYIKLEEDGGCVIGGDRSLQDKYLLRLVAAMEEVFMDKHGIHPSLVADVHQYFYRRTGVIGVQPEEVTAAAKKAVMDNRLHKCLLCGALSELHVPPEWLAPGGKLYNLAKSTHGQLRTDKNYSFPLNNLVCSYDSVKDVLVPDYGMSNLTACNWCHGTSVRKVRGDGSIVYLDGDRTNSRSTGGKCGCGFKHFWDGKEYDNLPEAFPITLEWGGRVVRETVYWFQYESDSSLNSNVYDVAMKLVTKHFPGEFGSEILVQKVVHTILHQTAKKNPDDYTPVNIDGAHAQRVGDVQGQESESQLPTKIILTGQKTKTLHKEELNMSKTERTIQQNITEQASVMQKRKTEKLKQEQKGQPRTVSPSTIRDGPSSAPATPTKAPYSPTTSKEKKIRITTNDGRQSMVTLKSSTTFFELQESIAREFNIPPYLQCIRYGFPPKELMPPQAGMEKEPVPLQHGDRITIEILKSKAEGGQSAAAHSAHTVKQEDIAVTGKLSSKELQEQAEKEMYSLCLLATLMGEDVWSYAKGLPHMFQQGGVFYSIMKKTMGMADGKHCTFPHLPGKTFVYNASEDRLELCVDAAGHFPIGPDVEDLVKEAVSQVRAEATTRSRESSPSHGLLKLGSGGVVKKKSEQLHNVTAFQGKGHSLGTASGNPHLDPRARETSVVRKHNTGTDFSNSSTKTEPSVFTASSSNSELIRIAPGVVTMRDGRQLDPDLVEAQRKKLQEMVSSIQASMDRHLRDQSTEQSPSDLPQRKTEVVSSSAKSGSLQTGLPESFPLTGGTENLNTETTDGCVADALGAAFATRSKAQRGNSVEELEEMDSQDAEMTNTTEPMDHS
Sequence of UniProt O94966 (O94966 whole entry): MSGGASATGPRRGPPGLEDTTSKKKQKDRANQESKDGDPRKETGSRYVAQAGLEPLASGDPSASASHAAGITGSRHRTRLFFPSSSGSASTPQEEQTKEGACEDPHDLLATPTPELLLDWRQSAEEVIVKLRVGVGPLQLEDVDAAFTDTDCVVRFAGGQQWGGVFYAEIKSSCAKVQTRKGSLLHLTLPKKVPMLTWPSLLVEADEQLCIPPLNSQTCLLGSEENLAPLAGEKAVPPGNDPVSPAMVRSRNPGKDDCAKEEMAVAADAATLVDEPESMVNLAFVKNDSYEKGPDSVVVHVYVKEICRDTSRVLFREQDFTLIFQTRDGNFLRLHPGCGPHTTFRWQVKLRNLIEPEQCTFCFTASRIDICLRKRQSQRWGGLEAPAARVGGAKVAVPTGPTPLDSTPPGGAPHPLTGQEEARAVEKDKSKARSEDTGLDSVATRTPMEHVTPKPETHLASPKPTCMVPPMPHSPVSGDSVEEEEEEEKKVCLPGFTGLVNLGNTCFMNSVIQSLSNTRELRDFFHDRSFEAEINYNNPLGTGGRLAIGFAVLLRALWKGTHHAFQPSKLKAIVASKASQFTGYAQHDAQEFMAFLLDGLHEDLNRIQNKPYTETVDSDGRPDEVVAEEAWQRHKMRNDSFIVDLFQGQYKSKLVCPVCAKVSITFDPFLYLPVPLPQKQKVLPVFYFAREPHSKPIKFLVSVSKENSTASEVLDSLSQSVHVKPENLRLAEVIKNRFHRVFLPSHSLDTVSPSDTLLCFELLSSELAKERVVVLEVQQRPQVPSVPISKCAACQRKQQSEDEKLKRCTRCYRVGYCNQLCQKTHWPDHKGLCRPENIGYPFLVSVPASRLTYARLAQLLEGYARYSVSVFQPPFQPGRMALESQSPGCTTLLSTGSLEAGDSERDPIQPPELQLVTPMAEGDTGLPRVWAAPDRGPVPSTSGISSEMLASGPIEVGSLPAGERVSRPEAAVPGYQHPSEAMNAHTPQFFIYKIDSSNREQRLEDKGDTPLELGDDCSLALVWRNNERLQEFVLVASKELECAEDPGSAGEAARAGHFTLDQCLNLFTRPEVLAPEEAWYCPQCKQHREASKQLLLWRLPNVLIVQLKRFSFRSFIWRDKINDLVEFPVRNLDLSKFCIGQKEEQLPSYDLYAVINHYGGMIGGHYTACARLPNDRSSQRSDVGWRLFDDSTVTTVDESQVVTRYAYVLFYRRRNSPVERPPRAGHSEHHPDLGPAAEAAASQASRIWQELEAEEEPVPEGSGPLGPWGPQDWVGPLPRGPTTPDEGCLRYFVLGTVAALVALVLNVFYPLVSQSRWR
Sequence of UniProt Q93009 (Q93009 whole entry, looked up): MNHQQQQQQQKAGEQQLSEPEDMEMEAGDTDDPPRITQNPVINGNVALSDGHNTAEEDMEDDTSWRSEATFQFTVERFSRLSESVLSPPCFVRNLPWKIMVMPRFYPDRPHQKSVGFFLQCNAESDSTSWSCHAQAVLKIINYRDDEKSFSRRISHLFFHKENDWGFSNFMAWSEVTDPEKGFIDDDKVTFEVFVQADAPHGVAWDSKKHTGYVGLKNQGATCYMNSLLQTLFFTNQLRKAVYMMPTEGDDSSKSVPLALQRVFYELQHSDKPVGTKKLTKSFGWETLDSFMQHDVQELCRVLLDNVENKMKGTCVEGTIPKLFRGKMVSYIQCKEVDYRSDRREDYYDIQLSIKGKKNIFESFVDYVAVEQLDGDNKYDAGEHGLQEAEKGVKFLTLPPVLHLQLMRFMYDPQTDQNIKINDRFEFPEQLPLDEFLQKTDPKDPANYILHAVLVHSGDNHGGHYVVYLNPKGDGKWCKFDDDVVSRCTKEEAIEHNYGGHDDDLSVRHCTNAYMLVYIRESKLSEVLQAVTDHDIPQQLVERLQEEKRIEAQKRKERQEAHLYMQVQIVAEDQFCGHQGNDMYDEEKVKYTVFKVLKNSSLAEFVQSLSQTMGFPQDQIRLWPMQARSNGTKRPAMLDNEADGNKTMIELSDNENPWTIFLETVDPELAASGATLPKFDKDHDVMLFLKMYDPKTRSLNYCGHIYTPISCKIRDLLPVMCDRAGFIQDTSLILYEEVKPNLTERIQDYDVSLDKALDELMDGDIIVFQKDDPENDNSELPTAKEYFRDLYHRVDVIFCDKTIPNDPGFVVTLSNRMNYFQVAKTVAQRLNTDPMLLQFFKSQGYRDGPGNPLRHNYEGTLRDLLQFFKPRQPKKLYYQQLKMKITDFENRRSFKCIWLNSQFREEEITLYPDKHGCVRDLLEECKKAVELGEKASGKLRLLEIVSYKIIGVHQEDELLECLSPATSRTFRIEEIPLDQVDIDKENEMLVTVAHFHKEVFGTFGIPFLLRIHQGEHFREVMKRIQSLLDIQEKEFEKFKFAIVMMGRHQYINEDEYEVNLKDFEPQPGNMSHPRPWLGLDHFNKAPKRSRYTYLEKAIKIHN
Sequence of UniProt Q14694 (Q14694 whole entry): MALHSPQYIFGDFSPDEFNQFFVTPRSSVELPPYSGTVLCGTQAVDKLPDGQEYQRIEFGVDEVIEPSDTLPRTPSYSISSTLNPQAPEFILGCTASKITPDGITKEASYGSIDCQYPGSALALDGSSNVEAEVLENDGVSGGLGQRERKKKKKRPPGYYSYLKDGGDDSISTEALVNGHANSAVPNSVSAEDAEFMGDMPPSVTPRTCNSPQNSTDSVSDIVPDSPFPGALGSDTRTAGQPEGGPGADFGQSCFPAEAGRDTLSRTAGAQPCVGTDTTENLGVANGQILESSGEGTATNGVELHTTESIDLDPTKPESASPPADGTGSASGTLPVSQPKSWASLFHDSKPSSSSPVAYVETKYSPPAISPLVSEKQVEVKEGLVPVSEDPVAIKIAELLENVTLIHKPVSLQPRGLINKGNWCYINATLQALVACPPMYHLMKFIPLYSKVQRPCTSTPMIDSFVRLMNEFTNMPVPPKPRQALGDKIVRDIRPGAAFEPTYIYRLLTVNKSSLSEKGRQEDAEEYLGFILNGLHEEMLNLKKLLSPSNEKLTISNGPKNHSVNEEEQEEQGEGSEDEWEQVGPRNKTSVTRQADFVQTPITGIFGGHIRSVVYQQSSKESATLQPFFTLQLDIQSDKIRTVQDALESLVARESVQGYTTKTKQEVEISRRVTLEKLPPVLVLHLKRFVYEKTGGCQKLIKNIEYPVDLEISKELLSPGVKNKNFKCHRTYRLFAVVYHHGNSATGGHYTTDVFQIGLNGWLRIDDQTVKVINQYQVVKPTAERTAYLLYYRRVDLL

Row | Target | log2 ratio of Biotin-Ahx-Ub-VS probe labelling
1 | USP15 (UniProt Q9Y4E8) | -0.185
2 | USP7 (UniProt Q93009) | -0.4
3 | VCPIP1 (UniProt Q96JH7) | -0.139
4 | COPS5 (UniProt Q92905) | -0.236
5 | USP19 (UniProt O94966) | -0.209
6 | USP10 (UniProt Q14694) | -0.177
7 | UniProt Q9P2H5 | -0.267
8 | USP46 (UniProt P62068) | -0.277

Same assay, conditions: compound concentration: 200uM; treatment time: 3 h

Row | Target | log2 ratio of Biotin-Ahx-Ub-VS probe labelling
9 | USP15 (UniProt Q9Y4E8) | -0.33
10 | USP7 (UniProt Q93009) | -1.53 (active)
11 | VCPIP1 (UniProt Q96JH7) | -0.277
12 | COPS5 (UniProt Q92905) | -0.578
13 | USP19 (UniProt O94966) | -0.661
14 | USP10 (UniProt Q14694) | 0.037
15 | UniProt Q9P2H5 | -0.143
16 | USP46 (UniProt P62068) | -0.261
